Experimental data taken from the supplement of paper PMC4840960.
Values without a mark were called inactive.

test system: E18 rat cortical neuron-glia co-culture; assay: myelination (MBP fiber length per Olig2+ nucleus), % of 1 µM DAPT response (DMSO = 0) (% of DAPT); higher = more myelination, active = 50 or more; conditions: 5 µM; treatment time: 8 days (DIV5-DIV13)
In short: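 Rat cortical co-cultures from E18 tissue were dissociated with papain and plated at 20,000 cells/well on 96-well plates coated with poly-d-lysine/laminin. From DIV5 to DIV13, library compounds were added at 1 or 5 µM in myelination medium. After fixation in 4 % paraformaldehyde, cultures were immunostained for MBP and Olig2 and counterstained with DAPI, and four 10X fields were analysed in each of duplicate wells. The myelination value is the length of continuous straight MBP fibers per Olig2+ nucleus, normalised so that 0.1 % DMSO is 0 and a 1 µM positive control is 100.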

| Structure (SMILES) | myelination |
| --- | --- |
| COc1ccc([C@@H]2Sc3ccccc3N(CCN(C)C)C(=O)[C@@H]2OC(C)=O)cc1 [Diltiazem] | -20.8 |
| CC[N+](C)(CC)CCOC(=O)C(O)(c1ccccc1)C1CCCCC1 (centres undefined) [Oxyphenonium] | -6.58 |
| C[C@H]1C[C@@H]2[C@H]([C@@H](O)C[C@@]3(C)[C@H]2CC[C@]3(O)C(=O)CO)[C@@]2(C)C=CC(=O)C=C12 [Methylprednisolone] | 2.01 |
| COc1ccc2cc([C@H](C)C(=O)O)ccc2c1 [Naproxen] | -4.96 |
| COc1cc2nc(N3CCN(C(=O)c4ccco4)CC3)nc(N)c2cc1OC [Prazosin] | 3.87 |
| COc1cc(C)nc(-n2nc(C)cc2OC)n1 [Epirizole] | -13.2 |
| CCCCC[C@H](O)/C=C/[C@H]1[C@H](O)CC(=O)[C@@H]1CCCCCCC(=O)O [Alprostadil] | -7.47 |
| CC[C@@H](CO)NCCN[C@@H](CC)CO [Ethambutol] | -6.9 |
| CC(=O)Nc1nnc(S(N)(=O)=O)s1 [Acetazolamide] | -1.11 |
